Hits are enriched below; roughly 19% of the tested compounds scored in any of these assays.
TDP1 cell CPT: growth inhibition of DT40 Tdp1-/-;hTDP1 cells with camptothecin (screen for TDP1 inhibitors) | chicken DT40 Tdp1-/-;hTDP1 cells + 20 nM CPT, ATP luminescence, 48 h | Potency, µM (doses to about 46.2 µM), for inactives: top-dose activity change, negative = growth inhibition, most hits filed as inhibitors | 420,000 tested, 12% active; note: nearly all actives have a fitted effect of over 55% in size
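Chicken DT40 Tdp1-/- cells complemented with human TDP1, 400 cells/well, exposed to compounds plus 20 nM camptothecin for at least 48 h at 37 C; viability read as ATP content by CellTiter-Glo luminescence.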
TDP1 cell noCPT: qHTS for Inhibitors of human tyrosyl-DNA phosphodiesterase 1 (TDP1): qHTS in cells in absence of CPT; DT40 Tdp1-/- hTDP1 cells, no CPT, ATP luminescence, 48 h; Potency, µM (titrated, usually from 46.2 µM), inactives show top-dose activity change, negative = growth inhibition, most hits filed as inhibitors; 420,000 tested, 15% active; AID 686978, 2013; note: nearly all actives have a fitted effect of over 55% in size
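A cellular qHTS used chicken DT40 cells lacking endogenous Tdp1 but carrying stably transfected human TDP1. Compounds were applied without camptothecin, and cell growth kinetics were judged by ATP-dependent luminescence after ≥48 hr.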
RORgamma inh: ROR gamma (mouse) transcription inhibition. 310,000 tested, 5.4% active. P51450. Potency, µM (highest dose often 53.6 µM), without a hit: at the highest dose activity change, negative = inhibition, most hits filed as inhibitors. Drosophila S2 Gal4-RORgamma UAS-luciferase reporter, 20 h; note: nearly all actives have a fitted effect of over 60% in size
Target sequence (P51450 whole entry, looked up, the tested form may be a part): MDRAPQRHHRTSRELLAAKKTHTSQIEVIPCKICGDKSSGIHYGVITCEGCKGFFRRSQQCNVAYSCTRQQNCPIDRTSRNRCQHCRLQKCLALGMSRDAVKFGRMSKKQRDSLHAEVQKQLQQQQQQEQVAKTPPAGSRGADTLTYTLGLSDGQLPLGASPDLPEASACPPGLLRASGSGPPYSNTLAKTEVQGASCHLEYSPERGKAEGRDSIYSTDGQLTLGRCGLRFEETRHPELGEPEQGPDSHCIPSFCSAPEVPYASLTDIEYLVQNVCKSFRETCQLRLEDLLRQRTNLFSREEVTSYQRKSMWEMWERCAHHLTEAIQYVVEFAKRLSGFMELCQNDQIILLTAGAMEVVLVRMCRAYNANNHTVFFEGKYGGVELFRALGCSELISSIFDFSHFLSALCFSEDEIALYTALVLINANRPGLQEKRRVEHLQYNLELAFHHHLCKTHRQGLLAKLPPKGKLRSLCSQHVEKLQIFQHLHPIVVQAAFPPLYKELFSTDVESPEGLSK
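ROR gamma transcriptional activity was tracked as Gal4-UAS luciferase output in stably transfected Drosophila Schneider cells, with compound added 1 hr before 700 uM copper sulfate induction and a 20 hr ambient-temperature incubation.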
TDP1 inh: TDP1 (human) enzyme inhibition | Q9NUW8 | recombinant TDP1, AlphaScreen DNA substrate cleavage | Potency, µM (top dose mostly 130 µM), for inactives: at the highest dose activity change, negative = inhibition, usual class: inhibitors | 350,000 tested, 0.28% active | AID 485290; note: nearly all actives have a fitted effect of over 40% in size
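Tdp1 1 nM final; 15 min RT w/ cpd; substrate 15 nM, 5 min; beads 10 ug/ml, 10 min; AlphaScreen read. Neg ctrl: no enzyme.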
VP16 counter: counter-screen for ROR gamma inhibitors: Gal4-VP16 reporter; Drosophila S2 Gal4-VP16 UAS-luciferase, luminescence, 20 h; Potency, µM (highest dose often 53.6 µM), for inactives: top-dose activity, negative = inhibition, actives largely listed as inhibitors; 310,000 tested, 3.5% active; AID 2546;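 note: Gal4-VP16 expression switched on by copper sulfate through the metallothionein promoter; nearly all actives have a fitted effect of over 50% in size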
* hit, by the source's call; ? = inconclusive; nt = no result shown; [ ] = dose if it differs, or a comment. Calls come from the whole dose curve; as a rule, active = well fitted curve in the direction sought with a large enough effect; inconclusive = small, poorly fitted or top-dose-only effect, or another doubt; inactive = no such curve, though single readings can be large; an effect the other way counts as inactive or inconclusive. % is set by controls: 0 for no effect and ±100 for the full control effect; potency is the fitted concentration of half-maximal effect.

SMILES	TDP1 cell CPT	TDP1 cell noCPT	RORgamma inh	TDP1 inh	VP16 counter
CCOc1ccc(-c2ccc(/C=C3/C(=N)N4C=CSC4=NC3=O)o2)c([N+](=O)[O-])c1	20.6µM*	?	2.51µM*	3.4%	3.55µM*
O=C(Nc1ccc(N2CCN(C(=O)c3ccccc3)CC2)cc1)c1cccs1	18.4µM*	20.6µM*	?	10.2%	-15.3%
Cc1ccsc1CN(C(=O)c1oc2ccc(F)cc2c1C)C1CCS(=O)(=O)C1 (stereo not drawn)	11.6µM*	7.31µM*	nt	9.8%	nt
Cc1cccc(N(C(=O)c2csnn2)C(C(=O)NC(C)(C)C)c2ccncc2)c1 (stereo not drawn)	13.2%	6.6%	-5.2%	6.4%	5.8%
CC(C)C(=O)Nc1nnc(SCC(=O)Nc2ccc3c(c2)OCCO3)s1	4.7%	-28.0%	-8.8%	3.5%	-9.6%
COc1ccc(/C=C/C(=O)c2cc(F)ccc2OC(=O)c2ccccc2OC)cc1OC	4.11µM*	4.61µM*	17.6%	3.7%	?
O=C(c1cc(-c2ccc(Cl)c(Cl)c2)on1)N1CCCCCC1	?	-27.6%	-21.1%	-4.9%	4.6%
O=C(CSCc1ccccc1Br)NNC(=S)NCc1ccco1	11.7%	4.3%	?	7.0%[56.1 µM]	10µM*
COCCn1nnnc1SCC(=O)NCc1ccc2c(c1)OCO2	7.5%	-24.9%	-5.1%	3.6%	-3.2%
O=C(OCc1cc(=O)n2nc(C3CC3)sc2n1)c1ccc(NC(=O)c2ccccc2F)cc1	-16.2%	-16.1%	nt	1.2%	nt
Cc1nc2cncnc2n(Cc2ccc(F)cc2)c1=O	1.8%	1.8%	14.0%	nt	1.4%
N#C/C(=C\c1cccc([N+](=O)[O-])c1)C(=O)NCc1ccc(Cl)cc1	5.8µM*	11.6µM*	?	-2.7%	17.8µM*
Cc1ccc(NC(=O)CN2C(=O)N/C(=C/c3cc(C)n(-c4cccc(C(=O)O)c4)c3C)C2=O)cc1	1.9%	-2.3%	3.2%	nt	2.6%
Cc1cccc2cc(CN(CCCO)C(=O)Nc3ccccc3Cl)c(=O)[nH]c12	?	-21.2%	4.4%	4.7%	-1.2%
CS(=O)(=O)c1ncc(N(Cc2ccco2)Cc2ccco2)c(C(=O)Nc2ccccc2Br)n1	?	?	nt	9.9%	nt
Clc1ccc(-c2nnc(NC3=NCCCCC3)o2)cc1	-2.0%	-14.8%	6.31µM*	2.0%	8.91µM*
Cc1cc(-c2ccc(Br)s2)nc(-n2cccc2)n1	11.7%	-4.4%	2.2%	2.7%	-7.1%
CCOC(=O)c1ccc(NC(=O)c2cccc(S(=O)(=O)N3CCOCC3)c2)cc1	?	11.6µM*	?	2.1%	-9.8%
C/C(=N\NS(=O)(=O)c1ccc(C(C)(C)C)cc1)c1ccccc1	-4.6%	1.5%	3.2%	nt	-2.0%
COc1cc(C2C(C(=O)OC(C)C)=C(C)N=C3SCCC(=O)N32)ccc1OCc1ccccc1 (stereo not drawn)	13µM*	29.1µM*	nt	0.0%	nt
CCN1CCN(C(=S)Nc2cc(C(=O)OC)ccc2C(=O)OC)CC1	15.8%	0.3%	-18.6%	4.6%	-0.4%
COc1ccccc1NC(=S)NC1CCCCCC1	?	18.4µM*	6.31µM*	0.0%	3.98µM*
O=C(c1ccco1)N1N=C(c2cccs2)CC1c1ccc(F)cc1 (stereo not drawn)	-24.7%	-1.7%	0.7%	8.6%	9.4%
CCN(CC)c1ccc(/C=N/NC(=S)NCc2ccccc2)cc1	?	16.4µM*	1.26µM*	9.3%	3.98µM*
COc1ccc(-c2cc(C(F)(F)F)nc(SCCC(=O)Nc3ccc(OC)c(OC)c3)n2)cc1	13µM*	14.6µM*	nt	-3.2%	nt
SMILES	TDP1 cell CPT	TDP1 cell noCPT	RORgamma inh	TDP1 inh	VP16 counter
COc1ccc(OC)c(NC(=O)C2CCC(CNc3c(N4CCC(C)CC4)c(=O)c3=O)CC2)c1 (stereo not drawn)	?	?	0.794µM*	3.9%	-6.6%
COC(=O)c1c(NC(=O)c2ccc(N(C)S(=O)(=O)c3ccc(C)cc3)cc2)sc2c1CCCC2	-16.1%	?	1.6%	-2.7%	4.5%
O=C(COC(=O)CNC(=O)c1cccc(Br)c1)Nc1nnc(-c2ccccc2)o1	-2.3%	-3.3%	nt	1.6%	nt
O=C(NCC1COc2ccccc2O1)C1CCCN(S(=O)(=O)c2cccc3cccnc23)C1 (stereo not drawn)	20.6µM*	?	-34.3%	-4.9%	-3.0%
CC1=CC(C)C2COC(c3ccc[n+](C)c3)C1C2C (stereo not drawn)	8.2µM*	8.2µM*	1.9%	5.8%	4.8%
CCN(CC)c1cc2c(cc1F)c(=O)c(S(=O)(=O)c1ccc(OC)cc1)cn2CC	16.4µM*	14.6µM*	nt	0.0%	nt
COc1ccc(-n2c(NC(=O)c3ccco3)c(C#N)c3nc4ccccc4nc32)cc1	16.4µM*	23.1µM*	8.6%	2.9%	-21.2%
COc1ccc(/C=C/C(=O)c2cc(F)ccc2OC(=O)c2ccccc2)cc1OC	0.411µM*	0.411µM*	nt	nt	nt
CCNc1nc(C23CC4CC(CC(C4)C2)C3)cs1	?	?	10µM*	3.7%	?
CCn1cnc2sc(C(=O)N(Cc3ccc(N(C)C)cc3)Cc3ccco3)c(C)c2c1=O	?	?	32.2%	8.3%	4.0%
CC(C)CSc1oc(-c2ccco2)nc1S(=O)(=O)c1ccccc1	?	25.9µM*	4.4%	nt	29.9%
Cc1ccc(S(=O)(=O)N2C[C@]3(O)C[C@@H]4C(=O)N(c5ccccc5)C(=O)[C@@H]4C[C@]3(OC(=O)NCc3ccccc3)C2)cc1	-7.4%	-23.6%	nt	nt	nt
O=C(c1cccc(Cl)c1)c1nn(-c2ccccc2)c(=O)cc1C(F)(F)F	16.4µM*	?	?	6.2%	-8.1%
COc1cc(C(=O)NCC2CCCO2)ccc1OCc1ccccc1 (stereo not drawn)	-8.2%	-19.1%	-20.6%	-0.7%	-29.9%
O=C(O)c1cc(-c2cc(C(=O)O)c3ccccc3n2)ccc1O	-1.7%	-0.9%	nt	nt	nt
CC(=O)Nc1cccc(Nc2cnccn2)c1	-0.7%	0.2%	nt	nt	nt
Cc1ccccc1C(=O)N1CCN(c2ccc(NC(=S)NC(=O)c3cccs3)cc2)CC1	23.1µM*	23.1µM*	2.82µM*	-2.4%	5.62µM*
CN(C)Cc1ccccc1Cc1ccccc1	-9.0%	-3.7%	-2.7%	0.0%	-8.5%
Cc1cc(C)c(NC(=O)Cn2c(=O)n(-c3cccc(C(F)(F)F)c3)c(=O)c3c(C)c(C)sc32)c(C)c1	-16.9%	-5.1%	nt	5.5%	nt
S=c1[nH]nc(-c2ccco2)n1/N=C/c1ccccc1Cl	0.5%	14.0%	3.16µM*	5.5%	22.4µM*
Oc1cccc(O)c1O	5.96µM*	?	-14.6%	?	2.4%
S=C(NCCN1CCOCC1)N/N=C/c1ccccc1	10.9%	-3.2%	12.6µM*	5.6%	?
O=C1c2ccccc2C2(c3ccc(F)cc3)NCCN12 (stereo not drawn)	-15.7%	20.9%	3.1%	-3.7%	-4.1%
